From PubChem BioAssay (Tox21)
Records with an inconclusive call do not appear. Active and inactive are the calls of the source. Unless noted, calls come from the whole dose curve; as a rule, active = well fitted curve in the direction sought with a large enough effect in the repeat runs; inconclusive = weak or mixed curves; inactive = no such curve, though single readings can be large; an effect the other way counts as inactive or inconclusive.

What was measured:
[1] = A CellTox Green Cytotoxicity Assay to monitor cytotoxicity in HepG2 cells - 24 hour (AID 1224878); note: nearly all actives have a fitted effect of over 45% in size
Summary of the method: (§1)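 Cytotoxicity was tracked as dead-cell DNA fluorescence in HepG2 cells treated with test compounds at 37 C; each time-point value comes from one kinetic series spanning 0, 8, 16, 24, 32 and 40 h.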

[2] = A CellTox Green Cytotoxicity Assay to monitor cytotoxicity in HEK293 cells - 32 hour (AID 1224881); note: nearly all actives have a fitted effect of over 40% in size
Summary of the method: (§2)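 Real-time, in one plate: 600 HEK293 cells/well with dead-cell DNA dye, pinned compound after 5 h, 37 C incubation over 40 h; viable cells give no appreciable fluorescence.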

[3] = A CellTox Green Cytotoxicity Assay to monitor cytotoxicity in HepG2 cells - 0 hour (AID 1224882); note: nearly all actives have a fitted effect of over 35% in size
Summary of the method: as §1

[4] = A CellTox Green Cytotoxicity Assay to monitor cytotoxicity in HepG2 cells - 32 hour (AID 1224883); note: nearly all actives have a fitted effect of over 50% in size
Summary of the method: as §1

[5] = A CellTox Green Cytotoxicity Assay to monitor cytotoxicity in HEK293 cells - 8 hour (AID 1224884); note: nearly all actives have a fitted effect of over 35% in size
Summary of the method: as §2

[6] = qHTS RealTime-Glo MT Cell Viability Assay in HepG2 cells - 16 hour (AID 1224885); note: nearly all actives have a fitted effect of over 50% in size
Summary of the method: (§3)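 qHTS, HepG2, 600 cells/well, RealTime-Glo (NanoLuc + prosubstrate) added with cells; 5 h preincubation; DMSO compound addition; 37 C; luminescence at 0/8/16/24/32/40 h.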

[7] = qHTS RealTime-Glo MT Cell Viability Assay in HEK293 cells - 8 hour (AID 1224887); note: top concentration of the series differs between compounds; nearly all actives have a fitted effect of over 50% in size
Summary of the method: (§4)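 Kinetic, non-lysing viability readout. Seed HEK293 (600/well) with reagent, incubate 5 h at 37 C/5% CO2, pin 23 nL compound in DMSO, incubate at 37 C, read luminescence at 0, 8, 16, 24, 32, 40 h.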

[8] = A CellTox Green Cytotoxicity Assay to monitor cytotoxicity in HEK293 cells - 16 hour (AID 1224888); note: nearly all actives have a fitted effect of over 35% in size
Summary of the method: as §2

[9] = qHTS RealTime-Glo MT Cell Viability Assay in HepG2 cells - 0 hour (AID 1224889); note: nearly all actives have a fitted effect of over 50% in size
Summary of the method: as §3

[10] = A CellTox Green Cytotoxicity Assay to monitor cytotoxicity in HepG2 cells - 8 hour (AID 1224890); note: nearly all actives have a fitted effect of over 45% in size
Summary of the method: as §1

[11] = qHTS assay to identify small molecule antagonists of the estrogen receptor alpha (ER-alpha) signaling pathway using the BG1 cell line in the presence of 0.1 nM 17-beta-estradiol - cell viability counter screen (AID 1259241); note: nearly all actives have a fitted effect of over 40% in size
Summary of the method: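 Following 5 days in phenol red-free medium with charcoal-stripped serum, VM7Luc4E2 cells received test compounds alongside 0.1 nM 17beta-estradiol (final) at 37C for 22 hr. Live cells were then quantified via protease-substrate fluorescence.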

[12] = qHTS assay to identify small molecule antagonists of the androgen receptor (AR) signaling pathway using the MDA cell line in the presence of 0.5 nM R1881 - cell viability counter screen (AID 1259242); note: nearly all actives have a fitted effect of over 45% in size
Summary of the method: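 Cells seeded at 3,000/well and allowed 5 hr at 37C, 0% CO2 before compound transfer and R1881 (0.5 nM final) addition; 16 hr later, live-cell protease fluorescence indicated cytotoxicity.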

[13] = target: Estrogen receptor (Homo sapiens) (UniProt P03372); experiment: qHTS assay to identify small molecule antagonists of the estrogen receptor alpha (ER-alpha) signaling pathway using the BG1 cell line in the presence of 0.1 nM 17-beta-estradiol (AID 1259244); note: nearly all actives have a fitted effect of over 50% in size
Sequence of Estrogen receptor (Homo sapiens) (P03372 whole entry, looked up): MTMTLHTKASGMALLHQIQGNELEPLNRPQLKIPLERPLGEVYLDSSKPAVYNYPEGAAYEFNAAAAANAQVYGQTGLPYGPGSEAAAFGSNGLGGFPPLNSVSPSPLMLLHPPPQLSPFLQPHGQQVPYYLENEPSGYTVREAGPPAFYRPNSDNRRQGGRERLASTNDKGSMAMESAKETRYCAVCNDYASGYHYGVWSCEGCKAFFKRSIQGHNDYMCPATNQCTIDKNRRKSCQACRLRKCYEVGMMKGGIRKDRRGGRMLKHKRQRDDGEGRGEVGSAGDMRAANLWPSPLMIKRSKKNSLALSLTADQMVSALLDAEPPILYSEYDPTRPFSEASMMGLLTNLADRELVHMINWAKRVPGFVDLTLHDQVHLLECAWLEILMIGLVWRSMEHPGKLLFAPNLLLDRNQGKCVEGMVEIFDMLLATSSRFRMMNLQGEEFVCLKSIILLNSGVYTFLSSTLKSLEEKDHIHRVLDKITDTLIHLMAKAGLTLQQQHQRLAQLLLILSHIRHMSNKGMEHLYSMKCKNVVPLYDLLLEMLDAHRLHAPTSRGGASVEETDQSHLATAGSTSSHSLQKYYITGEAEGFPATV
Summary of the method: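 Luciferase signal from VM7Luc4E2 ERE-reporter cells, co-dosed with test compound and 0.1 nM final 17beta-estradiol for 22 h, read with ONE-Glo.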

[14] = qHTS assay to identify small molecule phospholipidosis (PLD) inducers (AID 1259344; active = well fitted curve in the direction sought with a large enough effect; an effect the other way counts as inactive or inconclusive)
Summary of the method: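 Cells (HepG2, 900 per well) attach for 4 h, receive LipidTOX Red and compound together, incubate 24 h at 37 C, are fixed 30 min with paraformaldehyde/Hoechst, then imaged at one site per well.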

[15] = qHTS assay to identify small molecule HDAC inhibitors (AID 1259364);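 note: wild-type HCT-116 cells with endogenous class I/II HDAC activity; top concentration of the series differs between compounds; nearly all actives have a fitted effect of over 45% in size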
Summary of the method: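 HCT-116 wt cells, 1,500/well, overnight attach. Compounds (DMSO) 2 h, 37 °C. HDAC-Glo I/II, 30 min RT. Luminescence.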

[16] = qHTS assay to identify small molecule HDAC inhibitors - cell viability counter screen (AID 1259365)
Summary of the method: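 HCT-116 wild-type, overnight attachment; 2hr drug exposure, 37C; CellTiter-Glo luminescent ATP readout after 30min RT.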

[17] = A CellTox Green Cytotoxicity Assay to monitor cytotoxicity in HepG2 cells - 40 hour (AID 1224879); note: nearly all actives have a fitted effect of over 40% in size
Summary of the method: as §1

[18] = qHTS RealTime-Glo MT Cell Viability Assay in HEK293 cells - 0 hour (AID 1224880)
Summary of the method: as §4

[19] = qHTS RealTime-Glo MT Cell Viability Assay in HEK293 cells - 24 hour (AID 1224886)
Summary of the method: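 Assay medium contained NanoLuc luciferase plus cell-permeant prosubstrate, added with HEK293 cells at 600 cells/well. After 5 h at 37 C/5% CO2 compounds were added; plates stayed at 37 C for 40 h with serial luminescence reads.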

[20] = target: Androgen receptor (Homo sapiens) (UniProt P10275); experiment: qHTS assay to identify small molecule antagonists of the androgen receptor (AR) signaling pathway using the MDA cell line in the presence of 0.5 nM R1881 (AID 1259243); note: nearly all actives have a fitted effect of over 50% in size
Sequence of Androgen receptor (Homo sapiens) (P10275 whole entry, looked up): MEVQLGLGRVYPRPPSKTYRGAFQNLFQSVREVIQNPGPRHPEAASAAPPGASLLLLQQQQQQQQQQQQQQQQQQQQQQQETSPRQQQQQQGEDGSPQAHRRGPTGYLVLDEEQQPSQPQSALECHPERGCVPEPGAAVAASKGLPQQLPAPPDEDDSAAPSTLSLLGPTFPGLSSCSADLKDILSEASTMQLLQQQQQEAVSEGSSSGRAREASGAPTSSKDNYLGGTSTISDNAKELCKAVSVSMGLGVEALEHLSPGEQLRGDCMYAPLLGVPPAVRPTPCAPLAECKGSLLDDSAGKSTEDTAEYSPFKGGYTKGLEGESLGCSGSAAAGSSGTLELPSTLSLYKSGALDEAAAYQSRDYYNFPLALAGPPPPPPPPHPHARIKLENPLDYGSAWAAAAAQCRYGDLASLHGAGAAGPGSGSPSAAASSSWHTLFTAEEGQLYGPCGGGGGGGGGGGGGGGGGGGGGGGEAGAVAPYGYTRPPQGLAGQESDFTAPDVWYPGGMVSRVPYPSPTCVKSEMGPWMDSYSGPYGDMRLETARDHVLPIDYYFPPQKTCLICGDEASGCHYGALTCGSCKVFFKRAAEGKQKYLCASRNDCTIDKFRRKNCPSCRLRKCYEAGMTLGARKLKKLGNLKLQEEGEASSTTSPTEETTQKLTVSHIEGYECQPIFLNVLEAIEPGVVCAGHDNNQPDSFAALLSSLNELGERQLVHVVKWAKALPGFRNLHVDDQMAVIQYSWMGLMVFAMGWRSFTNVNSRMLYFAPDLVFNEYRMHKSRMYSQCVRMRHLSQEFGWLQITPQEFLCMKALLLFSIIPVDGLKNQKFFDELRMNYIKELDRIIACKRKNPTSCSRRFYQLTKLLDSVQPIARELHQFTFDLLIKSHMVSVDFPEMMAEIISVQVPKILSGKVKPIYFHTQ
Summary of the method: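 Luminescence from an AR/GR-responsive MMTV-luciferase construct in MDA-kb2 breast carcinoma cells, read 30 min after ONE-Glo, following 16 hr co-treatment with compounds and 0.5 nM R1881.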
% is set by controls: 0 for no effect and ±100 for the full control effect.

CC1(C)S[C@@H]2[C@H](NC(=O)Cc3ccccc3)C(=O)N2[C@H]1C(=O)O (tested in a mixture with another compound)
inactive: Potency [1] | Potency [2] | Potency [3] | Potency [4] | Potency [5] | outcome [6] | outcome [7] | Potency [8] | Potency [9] | Potency [10] | outcome [11] | outcome [12] | outcome [13] | Potency [14] | Potency [15] | outcome [16]

CCCCCCCCCCCCCCCCN(C)C
inactive: cytotoxicity increase [17] 0.0455% [at 6.97 µM] | activity change, negative = cytotoxicity [18] 2.86% [at 6.97 µM] | cytotoxicity increase [2] 3.45% [at 6.97 µM] | cytotoxicity [3] 2.28% [at 6.97 µM] | cytotoxicity increase [4] 1.06% [at 6.97 µM] | cytotoxicity increase [5] -0.796% [at 6.97 µM] | activity change, negative = cytotoxic [6] 0.191% [at 6.97 µM] | activity change, negative = cytotoxicity [19] 5.99% [at 6.97 µM] | activity change, negative = cytotoxicity [7] 5.23% [at 6.97 µM] | activity change [8] 0.327% [at 6.97 µM, stronger effect = higher value] | activity change, negative = cytotoxicity [9] 4.22% [at 6.97 µM] | cytotoxicity increase [10] 2.33% [at 6.97 µM] | activity change, negative = cytotoxicity [11] 8.65% [at 8.39 µM] | viability change, negative = cytotoxic [12] 0.99% [at 8.39 µM] | activity, negative = inhibition [20] 15.5% [at 8.39 µM] | activity change, negative = inhibition [15] 2.04% [at 8.39 µM] | activity change, negative = cytotoxicity [16] 1.52% [at 8.39 µM]

O=C(O)Cc1c(Cl)ccc(Cl)c1Cl
inactive: Potency [17] | Potency [18] | Potency [2] | Potency [3] | Potency [4] | Potency [5] | outcome [6] | outcome [19] | outcome [7] | Potency [8] | Potency [9] | Potency [10] | outcome [11] | outcome [12] | outcome [13] | Potency [15] | outcome [16]

NS(=O)(=O)c1cc2c(cc1C(F)(F)F)NCNS2(=O)=O
inactive: Potency [17] | Potency [18] | Potency [2] | Potency [3] | Potency [4] | Potency [5] | outcome [6] | outcome [19] | outcome [7] | Potency [8] | Potency [9] | Potency [10] | outcome [11] | outcome [12] | outcome [13] | Potency [14] | Potency [15]

BrCCOc1ccccc1
inactive: Potency [17] | Potency [18] | Potency [2] | Potency [3] | Potency [4] | Potency [5] | outcome [6] | outcome [19] | outcome [7] | Potency [8] | Potency [9] | Potency [10] | outcome [11] | outcome [12] | outcome [13] | Potency [15] | outcome [16]

Nc1nc(Cl)cc(Cl)n1
inactive: Potency [1] | Potency [18] | Potency [2] | Potency [3] | Potency [4] | Potency [5] | outcome [6] | outcome [19] | outcome [7] | Potency [8] | Potency [9] | Potency [10] | outcome [11] | outcome [12] | outcome [13] | Potency [15] | outcome [16]

C=C(C)C(=O)OCCOC1CC2CC1C1C=CCC21 (centres undefined)
inactive: Potency [1] | Potency [18] | Potency [2] | Potency [3] | Potency [4] | Potency [5] | outcome [6] | outcome [19] | outcome [7] | Potency [8] | Potency [9] | outcome [11] | outcome [12] | Potency [15]

C=CCCCCCCCCOC(C)=O
inactive: Potency [1] | Potency [18] | Potency [2] | Potency [3] | Potency [4] | Potency [5] | outcome [19] | outcome [7] | Potency [8] | Potency [9] | Potency [10] | outcome [11] | outcome [12] | outcome [16]

CC(O)CCCCn1c(=O)c2c(ncn2C)n(C)c1=O (centres undefined)
inactive: Potency [1] | Potency [18] | Potency [2] | Potency [3] | Potency [4] | Potency [5] | outcome [6] | outcome [19] | outcome [7] | Potency [8] | Potency [9] | outcome [11] | outcome [12] | Potency [14] | Potency [15] | outcome [16]

CC(C)(C)OC=O
inactive: Potency [1] | Potency [18] | Potency [2] | Potency [3] | Potency [4] | Potency [5] | outcome [6] | outcome [19] | outcome [7] | Potency [8] | Potency [9] | Potency [10] | outcome [11] | outcome [12] | Potency [15] | outcome [16]

C/C=C(\C)C=O
inactive: Potency [1] | Potency [2] | Potency [3] | Potency [4] | Potency [5] | outcome [6] | outcome [7] | Potency [8] | Potency [9] | Potency [10] | outcome [11] | outcome [12] | outcome [16]

C=C(C)C(=O)OCCCC
inactive: Potency [17] | Potency [18] | Potency [2] | Potency [3] | Potency [4] | Potency [5] | outcome [6] | outcome [19] | outcome [7] | Potency [8] | Potency [9] | Potency [10] | outcome [11] | outcome [12] | Potency [20] | Potency [15]

CO/N=C(\C(=O)O)c1csc(NC(=O)CCl)n1
inactive: Potency [1] | Potency [18] | Potency [2] | Potency [3] | Potency [4] | Potency [5] | outcome [6] | outcome [19] | outcome [7] | Potency [8] | Potency [9] | outcome [11] | outcome [12] | Potency [15] | outcome [16]

COc1ccc2cc(CCC(C)=O)ccc2c1
inactive: Potency [1] | Potency [18] | Potency [2] | Potency [3] | Potency [4] | Potency [5] | outcome [6] | outcome [19] | outcome [7] | Potency [8] | Potency [9] | Potency [10] | outcome [11] | outcome [12] | Potency [14] | outcome [16]

COCCCOc1cc(C[C@@H](C[C@H](N)[C@@H](O)C[C@H](C(=O)NCC(C)(C)C(N)=O)C(C)C)C(C)C)ccc1OC
inactive: Potency [1] | Potency [18] | Potency [2] | Potency [3] | Potency [4] | Potency [5] | outcome [7] | Potency [8] | Potency [9] | outcome [11] | outcome [12] | Potency [15] | outcome [16]

CCNC(=O)C(C)OC(=O)Nc1ccccc1 (centres undefined)
inactive: Potency [1] | Potency [18] | Potency [2] | Potency [3] | Potency [4] | Potency [5] | outcome [6] | outcome [19] | outcome [7] | Potency [8] | Potency [9] | Potency [10] | outcome [12] | outcome [13] | outcome [16]

Cc1ccc(O)c([N+](=O)[O-])c1
inactive: Potency [1] | Potency [18] | Potency [2] | Potency [3] | Potency [4] | Potency [5] | outcome [6] | outcome [7] | Potency [8] | Potency [9] | outcome [11] | outcome [12] | outcome [13] | Potency [15] | outcome [16]
